This note sets out measurements from PubChem BioAssay (EPA / NIEHS).

Experiment [1] can be described thus: Tanguay_ZF_120hpf_SWIM_legacy: (Legacy) Oregon State University Tanguay Lab 120 Hour Post-fertilization zebrafish Assay for Swim Bladder Malformation (AID 2283654).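 Also: swim bladder malformation in each larva scored yes or no under brightfield.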 In a few lines: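 Static waterborne exposure of single dechorionated Tropical 5D zebrafish embryos, 6–120 hpf, 28C, 0.64% DMSO final. Read-out: swim bladder malformation, present/absent, relative to DMSO negative control; trimethyltin chloride 5uM served as positive control.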

Experiment [2] can be described thus: Tanguay_ZF_120hpf_TRUN_legacy: (Legacy) Oregon State University Tanguay Lab 120 Hour Post-fertilization zebrafish Assay for Truncated Body (AID 2283655). The gist of the method: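 Single dechorionated zebrafish embryos received test chemical from 6 hpf in 0.64% DMSO, kept at 28C. At 120 hpf, brightfield inspection noted any truncated body.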
Read-out in experiment [3]: solute carrier (SLC22A6), SLC22A6 (gene 9356)
The experiment is described as follows: LTEA_HepaRG_SLC22A6: Life Technologies and Expression Analysis (LTEA) Assay for solute carrier (SLC22A6) using HepaRG (AID 2283653; active = hit-call score of the fitted dose curve at least 0.9, where 1 is the maximum; inactive = score below 0.9). As to conditions: mRNA level, 48 h; actives raise or lower the signal. The gist of the method:
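Gene-expression endpoint in HepaRG hepatic cells: duplicate 8-point concentration-response, highest 100 uM, 48 h treatment in serum-free medium with 0.5% DMSO. SLC22A6 expression measured by qRT-PCR, normalised to ACTB/GAPDH/POLR2A.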

Read-out in experiment [4]: solute carrier (SLC10A1), SLC10A1 (gene 6554)
The experiment in a line: LTEA_HepaRG_SLC10A1: Life Technologies and Expression Analysis (LTEA) Assay for solute carrier (SLC10A1) using HepaRG (AID 2283657; active = hit-call score of the fitted dose curve at least 0.9, where 1 is the maximum; inactive = score below 0.9). As to conditions: mRNA level, 48 h; actives raise or lower the signal. In a few lines: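 Cryopreserved HepaRG cells are thawed, plated and cultured 48 h; medium is then switched to serum-free induction medium and chemicals added (8 points, max 100 uM, 0.5% DMSO). After 48 h, RNA is isolated and SLC10A1 quantified by qRT-PCR.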

Read-out in experiment [5]: matrix metalloproteinase-1 (MMP1), MMP1 (gene 4312)
The experiment is described as follows: LTEA_HepaRG_MMP1: Life Technologies and Expression Analysis (LTEA) Assay for matrix metalloproteinase-1 (MMP1) using HepaRG (AID 2283658; active = hit-call score of the fitted dose curve at least 0.9, where 1 is the maximum; inactive = score below 0.9). Particulars: mRNA level, 48 h; actives raise or lower the signal. The gist of the method:
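In this screen, human liver HepaRG cultures receive each chemical in duplicate for 48 h (top 100 uM, 0.5% DMSO). MMP1 expression is then quantified by TaqMan qRT-PCR with ACTB/GAPDH/POLR2A normalization.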

Experiment [6] relates to Thyroperoxidase (TPO), gene 54314. The experiment is described as follows: CCTE_Simmons_AUR_rTPO: CCTE's Amplex UltraRed Assay for Thyroperoxidase (TPO) Inhibition, Simmons Lab (AID 2283662).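 As to AC50: potency for loss of signal meaning inhibition of peroxidase activity.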 The gist of the method:
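Cell-free peroxidase activity assay using rat thyroid gland microsomes with excess H2O2 (300 uM) and 25 uM Amplex UltraRed. Compounds tested from 5 nM to 87.5 uM; fluorescence measured after 30 min at 37C, analysed relative to DMSO baseline.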

Experiment [7] can be described thus: Tanguay_ZF_120hpf_NC_legacy: (Legacy) Oregon State University Tanguay Lab 120 Hour Post-fertilization zebrafish Assay for Notochord and Tail Malformation (AID 2283656). In a few lines:
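Binary notochord-distortion calls, made by brightfield inspection, form the read-out; activity is fitted in the positive direction against DMSO. Exposure ran statically from 6 to 120 hpf at 28C with 0.64% DMSO.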

Read-out in experiment [8]: ABC Transporter (ABCB1), ABCB1 (gene 5243)
The experiment is described as follows: CLD_ABCB1_6hr: CellzDirect (CLD) Gene Expression Assay for ABC Transporter (ABCB1) at 6 hours (AID 2283659).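 Also: hits raise ABCB1 transcript above the DMSO vehicle baseline.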 In a few lines: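 ABCB1 transcript measured by quantitative nuclease protection assay, chemiluminescent read-out, 6 h after dosing human hepatocyte cultures (0.2% DMSO vehicle, daily redosing). Activity fitted as increase over DMSO baseline; cytotoxicity flagged by phase-contrast morphology.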

Read-out in experiment [9]: Broad substrate specificity ATP-binding cassette transporter ABCG2 (Homo sapiens) (UniProt Q9UNQ0)
The experiment in a line: CLD_ABCG2_6hr: CellzDirect (CLD) Gene Expression Assay for ABC Transporter (ABCG2) at 6 hours (AID 2283660). The gist of the method: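 ABCG2 mRNA induction measured by qNPA chemiluminescence in human primary hepatocyte cultures, 6 h post-dose. Chemicals tested at several concentrations against a 0.2% DMSO vehicle; positive-direction fit relative to DMSO.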

Read-out in experiment [10]: xenobiotic metabolism (CYP1A1), CYP1A1 (gene 1543)
The experiment is described as follows: CLD_CYP1A1_6hr: CellzDirect (CLD) Gene Expression Assay for xenobiotic metabolism (CYP1A1) at 6 hours (AID 2283661). In a few lines:
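Read-out 6 h post-dose: qNPA chemiluminescent quantitation of transcript induction against 0.2% DMSO. Cells were cultured primary human hepatocytes from two separate donor preparations; phase-contrast morphology annotated apparent cytotoxicity.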

Results filed as inconclusive are left out. Active and inactive are the calls of the source. The calls were made as follows, unless noted: active = hit-call score of the fitted dose curve at least 0.9, where 1 is the maximum; inconclusive = response in the unintended direction; inactive = score below 0.9.

Sequence of Broad substrate specificity ATP-binding cassette transporter ABCG2 (Homo sapiens) (Q9UNQ0 whole entry, looked up): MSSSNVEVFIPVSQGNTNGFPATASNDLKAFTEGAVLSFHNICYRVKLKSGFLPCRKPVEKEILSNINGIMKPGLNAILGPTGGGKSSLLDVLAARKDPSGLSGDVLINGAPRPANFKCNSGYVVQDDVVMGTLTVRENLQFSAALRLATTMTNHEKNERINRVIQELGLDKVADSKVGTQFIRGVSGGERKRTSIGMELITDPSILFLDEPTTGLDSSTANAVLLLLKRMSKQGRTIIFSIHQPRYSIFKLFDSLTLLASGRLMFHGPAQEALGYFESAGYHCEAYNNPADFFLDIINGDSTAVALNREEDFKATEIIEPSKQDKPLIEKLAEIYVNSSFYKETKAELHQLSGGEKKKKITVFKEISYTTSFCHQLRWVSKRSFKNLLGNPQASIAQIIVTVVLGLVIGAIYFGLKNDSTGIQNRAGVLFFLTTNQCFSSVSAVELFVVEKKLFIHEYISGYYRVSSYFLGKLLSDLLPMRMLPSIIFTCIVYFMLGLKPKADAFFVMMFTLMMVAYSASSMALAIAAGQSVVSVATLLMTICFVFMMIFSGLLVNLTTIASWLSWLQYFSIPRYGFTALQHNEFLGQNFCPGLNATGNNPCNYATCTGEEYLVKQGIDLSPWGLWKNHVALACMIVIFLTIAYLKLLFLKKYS

As to `O=C(N[C@H]1CN2CCC1CC2)c1cc2ccoc2cn1`, the call in experiment [1] and in experiment [2] was inactive.

For `ClC(Cl)=C(c1ccc(Cl)cc1)c1ccc(Cl)cc1`, the outcome in [1] and in experiment [2] was inactive.

The term AC50 denotes the concentration giving half of the maximal activity seen. Regarding `CO/C=C(/C(=O)OC)c1ccccc1COc1cccc(C(F)(F)F)n1`, the AC50 in [1] is 14.5 µM (active); in experiment [2] it was 7.84 µM (active).

As for `O=S(=O)(O)C(F)(F)C(F)(F)C(F)(F)C(F)(F)C(F)(F)C(F)(F)F`, the compound was classed as inactive in experiment [1] and in [2].

Take `Cc1cc(-c2ccc(N)c(C)c2)ccc1N`: the compound was classed as inactive in experiment [1] and in experiment [2].

Consider `O=C(O)C(F)(F)C(F)(F)C(F)(F)C(F)(F)C(F)(F)C(F)(F)C(F)(F)C(F)(F)C(F)(F)F`, for which the compound was classed as inactive in experiment [3], in experiment [1] and in experiment [2]. Moreover, the AC50 was 23.3 µM (active) in [4], 72.2 µM (active) in experiment [5] and 22.7 µM (active) in [6].

For the compound `C1CC2OC2CC1C1CO1` (stereo not drawn), the outcome in [1], in experiment [2] and in experiment [7] was inactive.

For the compound `CC1=C2C[C@H]3[C@@H](CC=C4C[C@@H](O)CC[C@@]43C)[C@@H]2CC[C@]12O[C@@H]1C[C@H](C)CN[C@H]1[C@H]2C`, the compound was called inactive in experiment [3], in experiment [2], in [7], in experiment [4] and in experiment [5].

As to `ClC1=C(Cl)[C@]2(Cl)[C@@H]3[C@@H]4C[C@@H]([C@H]5O[C@@H]45)[C@@H]3[C@@]1(Cl)C2(Cl)Cl`, the compound was called inactive in [1].

With `Nc1ccc(-c2ccc(N)cc2)cc1`, the call in experiment [1] and in experiment [2] was inactive.

For the compound `O=NN(c1ccccc1)c1ccccc1`, in experiment [1], the outcome was inactive.

As for `CCCCCCCCCc1ccc(O)cc1`, the compound was classed as inactive in experiment [3], in experiment [1], in experiment [2], in [4] and in experiment [5]. Moreover, the AC50 in [6] was 10.5 µM (active).

As for `C[C@]12CCC(=O)C=C1CC[C@@H]1[C@@H]2CC[C@@]2(C)[C@H]1CC[C@]2(C)O`, the compound was called inactive in experiment [1] and in experiment [2].

For the compound `O=C(O)C(F)(F)C(F)(F)C(F)(F)C(F)(F)C(F)(F)F`, the compound was called inactive in [1] and in [2].

As for `CN(C)CCO`, the result in [1] and in experiment [2] was inactive.

For the compound `O=C(NC(=O)c1cc(F)c(F)cc1Cl)Nc1cc(F)ccc1N1CCC(C(=O)O)CC1`, the outcome in experiment [1] and in experiment [2] was inactive.

With `Cc1ccccc1[N+](=O)[O-]`, the compound was classed as inactive in [1] and in experiment [2].

On to `CCC(C)c1cc([N+](=O)[O-])cc([N+](=O)[O-])c1O` (stereo not drawn), for which the result in [1] and in experiment [2] was inactive.

Turning to `Cc1cccc([N+](=O)[O-])c1`, the call in [1], in experiment [2] and in [7] was inactive.

For `Clc1ccc(Cl)cc1`, the call in [3], in [2], in [7], in experiment [4] and in experiment [5] was inactive.

In the case of `CCCN(CCC)N=O`, the outcome in [1] and in experiment [2] was inactive.

With `Clc1ccc(C(c2ccccc2Cl)C(Cl)(Cl)Cl)cc1` (stereo not drawn), the call in [1] and in experiment [2] was inactive.

Consider `C=CC(=O)NCNC(=O)C=C`, for which the compound was classed as inactive in experiment [1] and in experiment [2].

As for `Cc1cccc(C)c1N`, the result in experiment [1] and in experiment [2] was inactive.

Turning to `Oc1ccc(Cl)cc1Cl`, the call in [1] and in experiment [2] was inactive.

Turning to `CC(C)C(=O)OCC(C)(C)C(OC(=O)C(C)C)C(C)C` (stereo not drawn), the compound was classed as inactive in [1], in experiment [2] and in experiment [7].

Take `C=CC(N)=O`: in experiment [1], the outcome was inactive.

Take `CC#Cc1cc(C)nc(Nc2ccccc2)n1`: the compound was called inactive in [1].

`ClC1=C(Cl)[C@]2(Cl)[C@@H]3[C@H]4C[C@H]([C@@H]5O[C@H]45)[C@@H]3[C@@]1(Cl)C2(Cl)Cl`: the outcome in [1] and in experiment [2] was inactive.

`N#Cc1ccc(N(CC(N)=O)CC(F)(F)F)cc1C(F)(F)F`: the result in experiment [1], in experiment [2] and in experiment [7] was inactive.

With `COS(=O)(=O)OC`, the compound was classed as inactive in [3], in experiment [1], in experiment [2], in [4] and in [5]. In addition, the AC50 in [6] was 27 µM (active).

As to `Cc1ccccc1O`, the call in experiment [1] and in experiment [2] was inactive.

In the case of `O=C(O)C(F)(F)C(F)(F)C(F)(F)C(F)(F)C(F)(F)C(F)(F)C(F)(F)C(F)(F)F`, the result in [1], in experiment [2] and in experiment [6] was inactive.

In the case of `CC(c1ccc(O)cc1)(c1ccc(O)cc1)c1ccc(O)cc1`, the call in [1] and in experiment [2] was inactive. For the same compound, the AC50 in [6] was 1.41 µM (active).

Consider `Sc1ccccc1`, for which the result in experiment [6] was inactive.

Turning to `CCCCCCCCOC(=O)c1ccccc1C(=O)OCCCCCCCC`, the call in [1], in experiment [2] and in experiment [7] was inactive. In experiment [6], the AC50 was 11.8 µM (active).

Turning to `CCOCCOC(C)=O`, the outcome in experiment [1], in [2] and in experiment [7] was inactive.

Turning to `CCOC(=O)C(O)(c1ccc(Cl)cc1)c1ccc(Cl)cc1`, the outcome in experiment [1], in experiment [2] and in [7] was inactive.

As to `Oc1c(Cl)c(Cl)c(Cl)c(Cl)c1Cl`, the outcome in experiment [1] and in experiment [2] was inactive. The concentration at half-maximal activity (AC50) in experiment [6] is 8.93 µM (active).

For the compound `CCC(C)(c1ccc(O)cc1)c1ccc(O)cc1`, the figures for the AC50 in [1], in experiment [2] and in experiment [6] were 43.1 µM (active), 46.6 µM (active) and 1.86 µM (active), respectively.

Take `COc1ccc(O)c(C(C)(C)C)c1`: the compound was classed as inactive in experiment [1], in [2] and in [7]. The AC50 in [6] was 0.701 µM (active).

With `CC(C)(c1ccccc1)c1ccc(O)cc1`, the compound was called inactive in experiment [1]. For the same compound, in [6], the AC50 is 3.55 µM (active).

`Cc1ccc(O)c(C)c1`: the call in [1] and in [2] was inactive. The AC50 in experiment [6] is 18.2 µM (active).

For the compound `CN(C)c1nc(=O)n(C2CCCCC2)c(=O)n1C`, the result in experiment [2], in [8], in [9] and in experiment [10] was inactive.
